# Experiments:
# [1] = molecular target: Tyrosine-protein kinase SYK (Homo sapiens) (UniProt P43405); conditions: at 1 µM
# [2] = molecular target: T1, Tyrosine-protein kinase Tec (Homo sapiens) (UniProt P42680); conditions: at 0.1 µM
# T1 sequence (whole entry): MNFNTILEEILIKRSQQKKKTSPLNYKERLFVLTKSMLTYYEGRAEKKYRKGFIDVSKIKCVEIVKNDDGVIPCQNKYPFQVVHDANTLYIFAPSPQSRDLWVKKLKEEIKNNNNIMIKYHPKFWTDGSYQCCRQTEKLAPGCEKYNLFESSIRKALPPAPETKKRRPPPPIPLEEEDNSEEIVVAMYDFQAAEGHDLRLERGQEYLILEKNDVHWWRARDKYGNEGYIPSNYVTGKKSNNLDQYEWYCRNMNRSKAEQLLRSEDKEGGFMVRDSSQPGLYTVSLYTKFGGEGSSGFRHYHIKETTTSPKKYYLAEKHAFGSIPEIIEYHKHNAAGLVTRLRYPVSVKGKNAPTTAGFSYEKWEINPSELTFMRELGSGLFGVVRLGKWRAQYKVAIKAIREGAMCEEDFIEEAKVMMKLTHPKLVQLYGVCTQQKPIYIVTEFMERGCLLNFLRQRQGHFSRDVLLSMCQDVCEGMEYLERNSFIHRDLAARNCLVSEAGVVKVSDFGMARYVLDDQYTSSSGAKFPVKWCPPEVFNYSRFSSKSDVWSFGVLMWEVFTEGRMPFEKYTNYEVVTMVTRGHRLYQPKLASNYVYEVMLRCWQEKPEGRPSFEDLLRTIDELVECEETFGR
# [3] = molecular target: T1, Tyrosine-protein kinase Tec (Homo sapiens); conditions: at 1 µM
# [4] = molecular target: Angiopoietin-1 receptor (Homo sapiens) (UniProt Q02763); conditions: at 0.1 µM
# Chain of Angiopoietin-1 receptor (Homo sapiens) (Q02763 whole entry): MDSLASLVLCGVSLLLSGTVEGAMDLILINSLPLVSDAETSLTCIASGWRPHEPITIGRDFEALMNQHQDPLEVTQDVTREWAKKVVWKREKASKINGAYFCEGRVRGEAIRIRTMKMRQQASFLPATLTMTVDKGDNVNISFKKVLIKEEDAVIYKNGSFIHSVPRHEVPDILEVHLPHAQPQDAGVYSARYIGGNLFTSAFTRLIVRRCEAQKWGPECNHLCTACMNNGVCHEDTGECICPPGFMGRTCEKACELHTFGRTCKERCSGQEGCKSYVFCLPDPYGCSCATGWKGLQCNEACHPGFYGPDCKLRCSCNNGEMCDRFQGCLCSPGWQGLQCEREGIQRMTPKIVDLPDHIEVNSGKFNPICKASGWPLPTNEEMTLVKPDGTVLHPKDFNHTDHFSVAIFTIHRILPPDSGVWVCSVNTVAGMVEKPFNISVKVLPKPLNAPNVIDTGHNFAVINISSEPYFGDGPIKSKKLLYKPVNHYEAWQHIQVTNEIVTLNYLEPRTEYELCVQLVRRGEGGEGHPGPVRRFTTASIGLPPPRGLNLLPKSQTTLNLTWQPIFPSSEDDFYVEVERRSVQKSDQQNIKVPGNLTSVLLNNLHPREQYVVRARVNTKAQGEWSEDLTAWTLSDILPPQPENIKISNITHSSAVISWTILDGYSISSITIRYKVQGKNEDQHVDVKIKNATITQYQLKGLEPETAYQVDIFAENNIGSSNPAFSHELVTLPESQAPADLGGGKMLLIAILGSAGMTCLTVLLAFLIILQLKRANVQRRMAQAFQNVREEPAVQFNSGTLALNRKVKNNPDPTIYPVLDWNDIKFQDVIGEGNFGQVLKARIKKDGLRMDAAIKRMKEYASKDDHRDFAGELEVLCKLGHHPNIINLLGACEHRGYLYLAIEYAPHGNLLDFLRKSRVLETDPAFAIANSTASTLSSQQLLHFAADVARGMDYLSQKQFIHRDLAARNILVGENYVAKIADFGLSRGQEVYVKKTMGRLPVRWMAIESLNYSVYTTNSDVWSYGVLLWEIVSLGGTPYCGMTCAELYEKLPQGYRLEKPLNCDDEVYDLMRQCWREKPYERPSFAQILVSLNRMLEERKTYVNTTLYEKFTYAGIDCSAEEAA
# [5] = molecular target: Angiopoietin-1 receptor (Homo sapiens) (UniProt Q02763); conditions: at 1 µM
# [6] = molecular target: T2, Non-receptor tyrosine-protein kinase TNK1 (Homo sapiens) (UniProt Q13470); conditions: at 0.1 µM
# T2 sequence (whole entry): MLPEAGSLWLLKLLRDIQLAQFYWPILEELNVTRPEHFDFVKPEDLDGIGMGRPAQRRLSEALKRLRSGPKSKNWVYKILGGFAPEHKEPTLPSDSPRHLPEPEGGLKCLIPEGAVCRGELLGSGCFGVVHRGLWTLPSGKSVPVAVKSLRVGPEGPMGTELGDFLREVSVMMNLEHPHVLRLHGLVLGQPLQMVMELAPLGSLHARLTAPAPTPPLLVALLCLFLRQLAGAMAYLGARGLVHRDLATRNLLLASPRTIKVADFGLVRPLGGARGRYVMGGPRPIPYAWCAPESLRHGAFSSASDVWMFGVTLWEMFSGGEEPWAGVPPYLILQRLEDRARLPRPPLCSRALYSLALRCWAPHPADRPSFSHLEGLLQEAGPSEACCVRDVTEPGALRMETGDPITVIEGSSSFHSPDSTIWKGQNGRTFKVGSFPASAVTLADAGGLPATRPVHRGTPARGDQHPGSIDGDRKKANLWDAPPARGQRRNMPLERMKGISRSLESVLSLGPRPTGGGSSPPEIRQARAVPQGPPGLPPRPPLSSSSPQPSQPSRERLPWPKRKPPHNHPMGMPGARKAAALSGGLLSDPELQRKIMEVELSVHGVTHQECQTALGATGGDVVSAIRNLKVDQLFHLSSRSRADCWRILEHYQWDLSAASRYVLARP
# [7] = molecular target: T2, Non-receptor tyrosine-protein kinase TNK1 (Homo sapiens); conditions: at 1 µM
# [8] = molecular target: Activated CDC42 kinase 1 (Homo sapiens) (UniProt Q07912); conditions: at 0.1 µM
# Chain of Activated CDC42 kinase 1 (Homo sapiens) (Q07912 whole entry, looked up): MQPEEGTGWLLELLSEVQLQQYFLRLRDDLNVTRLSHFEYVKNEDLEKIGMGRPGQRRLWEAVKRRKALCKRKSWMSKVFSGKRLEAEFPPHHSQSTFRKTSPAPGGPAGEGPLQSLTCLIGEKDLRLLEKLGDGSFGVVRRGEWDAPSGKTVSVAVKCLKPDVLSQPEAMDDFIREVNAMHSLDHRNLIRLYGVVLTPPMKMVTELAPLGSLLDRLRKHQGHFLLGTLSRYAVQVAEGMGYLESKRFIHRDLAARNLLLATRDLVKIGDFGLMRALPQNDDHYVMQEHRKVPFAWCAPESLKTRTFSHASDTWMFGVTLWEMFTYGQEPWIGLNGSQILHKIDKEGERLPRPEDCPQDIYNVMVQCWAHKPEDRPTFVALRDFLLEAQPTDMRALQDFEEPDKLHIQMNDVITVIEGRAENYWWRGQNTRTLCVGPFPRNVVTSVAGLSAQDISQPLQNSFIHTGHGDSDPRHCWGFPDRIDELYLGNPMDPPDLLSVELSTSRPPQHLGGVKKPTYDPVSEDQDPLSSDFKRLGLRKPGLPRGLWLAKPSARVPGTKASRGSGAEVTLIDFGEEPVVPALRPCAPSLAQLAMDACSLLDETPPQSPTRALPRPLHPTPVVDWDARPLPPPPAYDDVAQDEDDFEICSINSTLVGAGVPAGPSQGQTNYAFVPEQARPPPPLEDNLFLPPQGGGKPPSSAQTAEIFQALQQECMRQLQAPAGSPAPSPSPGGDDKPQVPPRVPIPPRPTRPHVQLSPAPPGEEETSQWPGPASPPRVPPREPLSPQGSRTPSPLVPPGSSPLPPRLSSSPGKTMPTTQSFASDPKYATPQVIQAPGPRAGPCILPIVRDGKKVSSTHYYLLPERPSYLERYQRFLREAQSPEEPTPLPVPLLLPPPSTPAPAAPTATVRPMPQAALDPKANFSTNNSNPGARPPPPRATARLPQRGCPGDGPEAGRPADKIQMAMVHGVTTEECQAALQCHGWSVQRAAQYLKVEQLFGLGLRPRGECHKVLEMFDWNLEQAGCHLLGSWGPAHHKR
# [9] = molecular target: Activated CDC42 kinase 1 (Homo sapiens) (UniProt Q07912); conditions: at 1 µM
# [10] = molecular target: High affinity nerve growth factor receptor (Homo sapiens) (UniProt P04629); conditions: at 0.1 µM
# [11] = molecular target: High affinity nerve growth factor receptor (Homo sapiens) (UniProt P04629); conditions: at 1 µM
# [12] = molecular target: BDNF/NT-3 growth factors receptor (Homo sapiens) (UniProt Q16620); conditions: at 0.1 µM
# Chain of BDNF/NT-3 growth factors receptor (Homo sapiens) (Q16620 32-822 limits assumed): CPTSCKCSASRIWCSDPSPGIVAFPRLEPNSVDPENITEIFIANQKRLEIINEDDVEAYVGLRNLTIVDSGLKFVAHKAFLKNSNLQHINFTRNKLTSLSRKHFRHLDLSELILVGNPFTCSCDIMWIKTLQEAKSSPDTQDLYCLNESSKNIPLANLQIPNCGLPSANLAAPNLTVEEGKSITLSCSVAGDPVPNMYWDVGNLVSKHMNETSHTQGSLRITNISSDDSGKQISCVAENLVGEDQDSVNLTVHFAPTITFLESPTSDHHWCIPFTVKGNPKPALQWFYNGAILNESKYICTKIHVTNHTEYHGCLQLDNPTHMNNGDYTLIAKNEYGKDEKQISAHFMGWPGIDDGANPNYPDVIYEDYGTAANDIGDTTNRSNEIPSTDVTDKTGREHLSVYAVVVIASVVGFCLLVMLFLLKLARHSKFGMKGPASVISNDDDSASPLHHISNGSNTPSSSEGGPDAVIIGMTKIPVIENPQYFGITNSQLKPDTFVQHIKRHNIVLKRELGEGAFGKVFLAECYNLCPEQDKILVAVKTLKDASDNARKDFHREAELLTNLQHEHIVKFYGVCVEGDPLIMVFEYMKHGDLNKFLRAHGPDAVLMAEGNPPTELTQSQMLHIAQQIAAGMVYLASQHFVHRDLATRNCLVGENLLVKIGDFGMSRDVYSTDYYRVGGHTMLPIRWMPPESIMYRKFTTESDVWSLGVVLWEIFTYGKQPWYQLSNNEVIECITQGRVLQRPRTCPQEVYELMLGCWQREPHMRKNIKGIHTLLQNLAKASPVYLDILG
# [13] = molecular target: BDNF/NT-3 growth factors receptor (Homo sapiens) (UniProt Q16620); conditions: at 1 µM
# [14] = molecular target: NT-3 growth factor receptor (Homo sapiens) (UniProt Q16288); conditions: at 0.1 µM
# Chain of NT-3 growth factor receptor (Homo sapiens) (Q16288 32-839 limits assumed): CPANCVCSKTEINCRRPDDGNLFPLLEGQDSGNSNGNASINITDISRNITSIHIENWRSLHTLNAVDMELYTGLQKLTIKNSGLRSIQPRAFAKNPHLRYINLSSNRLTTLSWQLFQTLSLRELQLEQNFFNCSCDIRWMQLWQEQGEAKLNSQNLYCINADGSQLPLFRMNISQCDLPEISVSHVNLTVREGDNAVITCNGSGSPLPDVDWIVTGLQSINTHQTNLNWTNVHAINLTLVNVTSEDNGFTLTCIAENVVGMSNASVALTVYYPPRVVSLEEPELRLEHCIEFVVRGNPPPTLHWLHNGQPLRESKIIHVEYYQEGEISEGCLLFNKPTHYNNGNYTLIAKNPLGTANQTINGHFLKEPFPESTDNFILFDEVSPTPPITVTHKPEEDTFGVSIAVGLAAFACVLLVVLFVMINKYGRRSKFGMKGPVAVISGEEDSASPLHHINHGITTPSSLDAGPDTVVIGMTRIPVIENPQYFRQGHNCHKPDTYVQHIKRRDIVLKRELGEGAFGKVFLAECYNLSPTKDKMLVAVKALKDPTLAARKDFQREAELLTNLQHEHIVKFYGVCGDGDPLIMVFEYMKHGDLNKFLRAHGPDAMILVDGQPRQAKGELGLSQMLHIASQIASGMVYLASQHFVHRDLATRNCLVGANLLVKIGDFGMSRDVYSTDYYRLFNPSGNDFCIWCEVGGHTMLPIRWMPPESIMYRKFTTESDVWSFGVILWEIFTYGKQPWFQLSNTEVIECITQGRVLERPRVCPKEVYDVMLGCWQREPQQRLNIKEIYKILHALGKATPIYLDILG
# [15] = molecular target: NT-3 growth factor receptor (Homo sapiens) (UniProt Q16288); conditions: at 1 µM
# [16] = molecular target: T3, Tyrosine-protein kinase TXK (Homo sapiens) (UniProt P42681); conditions: at 0.1 µM
# T3 sequence (whole entry): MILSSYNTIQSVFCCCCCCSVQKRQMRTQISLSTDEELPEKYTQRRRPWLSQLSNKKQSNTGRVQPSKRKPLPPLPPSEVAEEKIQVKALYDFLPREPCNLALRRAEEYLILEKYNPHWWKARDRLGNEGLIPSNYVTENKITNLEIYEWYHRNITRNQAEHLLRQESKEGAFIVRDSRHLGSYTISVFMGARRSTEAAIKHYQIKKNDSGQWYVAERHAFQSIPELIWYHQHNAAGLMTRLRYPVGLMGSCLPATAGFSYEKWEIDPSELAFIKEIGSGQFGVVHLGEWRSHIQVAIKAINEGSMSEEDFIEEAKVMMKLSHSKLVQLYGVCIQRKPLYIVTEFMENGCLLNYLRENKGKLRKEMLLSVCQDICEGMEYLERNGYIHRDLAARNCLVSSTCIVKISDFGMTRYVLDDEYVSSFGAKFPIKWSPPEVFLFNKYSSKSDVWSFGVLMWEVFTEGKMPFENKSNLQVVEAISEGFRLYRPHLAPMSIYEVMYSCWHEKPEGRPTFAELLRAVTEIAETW
# [17] = molecular target: T3, Tyrosine-protein kinase TXK (Homo sapiens); conditions: at 1 µM
# [18] = molecular target: Non-receptor tyrosine-protein kinase TYK2 (Homo sapiens) (UniProt P29597); conditions: at 0.1 µM;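 further: each value is a mean of the inhibition readings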
# Chain of Non-receptor tyrosine-protein kinase TYK2 (Homo sapiens) (P29597 whole entry): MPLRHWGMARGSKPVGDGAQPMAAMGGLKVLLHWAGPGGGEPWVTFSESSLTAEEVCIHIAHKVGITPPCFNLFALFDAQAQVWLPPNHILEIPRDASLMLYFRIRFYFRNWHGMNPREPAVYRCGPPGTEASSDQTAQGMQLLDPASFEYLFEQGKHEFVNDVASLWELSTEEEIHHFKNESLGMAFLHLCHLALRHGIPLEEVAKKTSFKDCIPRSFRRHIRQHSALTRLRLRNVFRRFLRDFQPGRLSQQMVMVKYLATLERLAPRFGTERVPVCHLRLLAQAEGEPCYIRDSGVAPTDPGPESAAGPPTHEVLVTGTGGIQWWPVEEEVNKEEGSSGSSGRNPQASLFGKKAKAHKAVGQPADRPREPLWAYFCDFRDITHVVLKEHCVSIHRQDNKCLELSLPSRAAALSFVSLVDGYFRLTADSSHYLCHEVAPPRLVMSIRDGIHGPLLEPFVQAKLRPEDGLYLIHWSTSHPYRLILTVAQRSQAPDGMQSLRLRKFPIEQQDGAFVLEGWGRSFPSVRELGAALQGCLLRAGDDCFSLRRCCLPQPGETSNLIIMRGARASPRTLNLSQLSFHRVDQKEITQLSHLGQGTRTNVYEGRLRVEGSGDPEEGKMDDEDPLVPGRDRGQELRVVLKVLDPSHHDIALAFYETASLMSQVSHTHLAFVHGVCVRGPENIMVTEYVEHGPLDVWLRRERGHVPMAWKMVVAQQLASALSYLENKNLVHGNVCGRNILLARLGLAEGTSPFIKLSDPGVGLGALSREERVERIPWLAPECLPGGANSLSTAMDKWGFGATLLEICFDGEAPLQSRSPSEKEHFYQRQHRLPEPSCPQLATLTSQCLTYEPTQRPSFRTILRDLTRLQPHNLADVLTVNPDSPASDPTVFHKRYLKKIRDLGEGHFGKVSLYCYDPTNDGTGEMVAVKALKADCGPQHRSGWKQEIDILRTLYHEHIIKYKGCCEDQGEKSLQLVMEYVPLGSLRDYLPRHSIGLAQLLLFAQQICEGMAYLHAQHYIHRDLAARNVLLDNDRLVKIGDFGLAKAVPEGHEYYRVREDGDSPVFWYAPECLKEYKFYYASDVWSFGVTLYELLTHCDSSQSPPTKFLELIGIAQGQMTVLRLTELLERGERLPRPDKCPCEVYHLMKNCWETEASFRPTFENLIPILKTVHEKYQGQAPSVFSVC
# [19] = molecular target: T4, Dual specificity protein kinase TTK (Homo sapiens) (UniProt P33981); conditions: at 1 µM;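 further: reported figures are mean TTK inhibition at 1 µM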
# T4 sequence (whole entry): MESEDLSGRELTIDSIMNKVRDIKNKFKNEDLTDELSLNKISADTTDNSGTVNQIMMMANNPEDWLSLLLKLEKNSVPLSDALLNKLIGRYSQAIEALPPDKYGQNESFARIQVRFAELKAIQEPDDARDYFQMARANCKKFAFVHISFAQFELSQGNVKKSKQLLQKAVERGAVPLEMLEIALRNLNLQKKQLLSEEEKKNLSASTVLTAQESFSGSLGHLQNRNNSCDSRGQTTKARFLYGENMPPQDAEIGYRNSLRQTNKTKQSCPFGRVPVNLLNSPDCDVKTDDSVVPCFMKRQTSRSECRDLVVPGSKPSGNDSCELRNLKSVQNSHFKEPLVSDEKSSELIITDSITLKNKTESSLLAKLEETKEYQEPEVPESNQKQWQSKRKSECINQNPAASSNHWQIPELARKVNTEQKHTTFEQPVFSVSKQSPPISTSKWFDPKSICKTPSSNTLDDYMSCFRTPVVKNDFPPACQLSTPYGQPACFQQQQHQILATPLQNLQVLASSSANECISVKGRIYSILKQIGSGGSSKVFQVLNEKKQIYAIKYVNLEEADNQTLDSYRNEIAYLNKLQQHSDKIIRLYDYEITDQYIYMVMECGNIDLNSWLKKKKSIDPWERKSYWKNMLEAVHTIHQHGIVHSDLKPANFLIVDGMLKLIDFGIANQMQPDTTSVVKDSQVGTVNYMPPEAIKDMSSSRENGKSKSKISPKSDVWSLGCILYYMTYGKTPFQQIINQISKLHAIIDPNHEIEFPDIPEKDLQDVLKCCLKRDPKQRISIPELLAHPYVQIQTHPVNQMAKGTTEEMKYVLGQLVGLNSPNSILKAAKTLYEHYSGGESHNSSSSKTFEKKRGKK
# [20] = molecular target: T5, Aurora kinase A (Homo sapiens) (UniProt O14965); conditions: at 0.1 µM;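 further: each reported value is a mean percent inhibition of Aurora-A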
# T5 sequence (whole entry): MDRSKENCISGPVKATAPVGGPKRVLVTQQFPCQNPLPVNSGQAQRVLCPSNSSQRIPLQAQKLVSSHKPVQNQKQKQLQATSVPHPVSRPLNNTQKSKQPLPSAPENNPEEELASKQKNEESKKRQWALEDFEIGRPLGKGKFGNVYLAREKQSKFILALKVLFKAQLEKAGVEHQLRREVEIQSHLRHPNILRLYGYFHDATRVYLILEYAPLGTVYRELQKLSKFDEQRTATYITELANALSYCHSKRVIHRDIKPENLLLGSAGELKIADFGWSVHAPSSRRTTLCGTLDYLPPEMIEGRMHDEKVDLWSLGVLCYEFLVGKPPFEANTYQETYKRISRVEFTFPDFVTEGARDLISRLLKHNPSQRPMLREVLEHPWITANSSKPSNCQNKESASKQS
Structure (SMILES),inhibition [1],inhibition [2],inhibition [3],inhibition [4],inhibition [5],inhibition [6],inhibition [7],inhibition [8],inhibition [9],inhibition [10],inhibition [11],inhibition [12],inhibition [13],inhibition [14],inhibition [15],inhibition [16],inhibition [17],inhibition [18],inhibition [19],inhibition [20]
CCS(=O)(=O)c1ccc(OC)c(Nc2ncc(-c3cccc(C(C)=O)c3)o2)c1,-2.16%,6.22%,26.6%,2.09%,9.26%,15.3%,66.9%,1.65%,6.5%,4.29%,9.16%,4.28%,20.5%,4.38%,29.4%,13%,50.5%,-3.16%,8.55%,2.45%
COc1cc(Nc2ncc(-c3ccccc3)o2)cc(OC)c1,-7.57%,2.12%,7.94%,3.94%,7.85%,2.49%,31.1%,1.44%,3.07%,3.5%,19.7%,8.32%,35.2%,6.57%,30.5%,-1%,8.54%,-5.97%,11.9%,5.61%
CC1=C(C(=O)Nc2ccc3[nH]nc(C)c3c2)C(c2ccc(C(F)(F)F)cc2)CC(=O)N1 (stereo not given),-0.48%,4.4%,8.29%,1.71%,6.96%,6.09%,31.3%,3.49%,27.4%,4.41%,3.25%,1%,3.58%,2.43%,6.4%,3.55%,6.06%,0.25%,-0.26%,17.9%
COC(=O)Nc1nc2cc(Oc3ccc(NC(=O)Nc4ccccc4)cc3)ccc2[nH]1,0.09%,1.83%,1.84%,5.37%,9.24%,2.64%,4.12%,0.69%,1.18%,2.62%,0.28%,1.72%,3.06%,4.04%,7.05%,1.84%,1.98%,-2.96%,4.66%,2.47%
Cc1c2ccc(N(C)c3ccnc(Nc4cccc(S(N)(=O)=O)c4)n3)cc2nn1C,-6.33%,13.8%,50.2%,12.4%,53%,16.6%,60.1%,1.67%,4.21%,4.18%,7.91%,4.05%,9.82%,4.05%,11.1%,20.5%,59.4%,-3.68%,29.9%,11.7%
CCn1c(-c2nonc2N)nc2cncc(C(=O)NCCNC)c21,-6.01%,2.57%,4.27%,5.54%,7.24%,-0.07%,8.48%,2.67%,2.15%,1.96%,3.09%,3.03%,5.31%,3.96%,3.4%,-1.02%,1.12%,-3.39%,10.5%,3.09%
FC(F)(F)CNc1nccc(-c2cnn3ncccc23)n1,-3.33%,0.22%,2.62%,1.95%,3.61%,0.51%,4.99%,0.71%,-0.17%,-0.41%,2.2%,0.64%,-0.08%,0.73%,0.22%,-0.11%,1.8%,-4.86%,8.83%,2.68%
